Sampled rows, rich in hits. Any-hit rate of the full collection: about 4.1%.
CSC inhib = cancer stem cell inhibition. AID 2717. 300,000 compounds, 1.1% hits. cancer stem cell-like cells viability, luminescence. inhibition, % at 7.5 µM; in the data active = inhibition above about 75%; inconclusive = no clear call, values can overlap the other calls; tested in HMLE shEcad cells
Beta cell apopt = beta cell apoptosis inhibition | 300,000 compounds, 0.8% hits | INS-1E cytokine-induced death, ATP luminescence, 48 h; percent of positive-control rescue, neutral wells zero | protection from apoptosis, % (concentration not given with the values) | AID 435005;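 active = Every replicate reaches about 75%, or at least half do and their mean reaches it too, limit read from the data; inconclusive = At least half of replicates reach the limit but their mean does not; inactive = Under half of replicates reach the limit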;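 note: higher means more ATP so stronger rescue from cytokine killing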
aSyn UTR inh = 5' untranslated region of α-synuclein, MLPCN primary screen; alpha-synuclein 5'UTR reporter, inhibitor activity; inhibition, % (tested at 7.5 µM); 300,000 compounds, 0.82% hits; AID 1813; in the data active = inhibition above about 60%; inconclusive = no clear call, values can overlap the other calls;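 note: H4 neuroglioblastoma cells stably carrying SNCA 5'UTR luciferase fusion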
Bfl-1 A1 inh = inhibitors of the anti-apoptotic protein A1, read as caspase activation; 330,000 compounds, 0.066% hits; MEF A1-2A-BIM cells, Caspase-Glo 3/7 luminescence, 3 h; percent of clofoctol response, vehicle zero; caspase activation, % (no concentration beside the values);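 active = over half of replicate activation scores above 10%, or exactly half above 10 with the replicate mean above 10; inconclusive = replicate mean below 10 yet half the replicates above 10; inactive = over half of replicates below 10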
Mdm2 MdmX PPI = inhibitors of human Mdm2/MdmX interaction. 330,000 compounds, 3% hits. inhibition, % at 8 µM. SaOS-2 split-luciferase Mdm2/MdmX complementation, luminescence;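 active = inhibition of at least 50% at 8 µM in the primary screen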
Target sequence (O15151 whole entry, looked up): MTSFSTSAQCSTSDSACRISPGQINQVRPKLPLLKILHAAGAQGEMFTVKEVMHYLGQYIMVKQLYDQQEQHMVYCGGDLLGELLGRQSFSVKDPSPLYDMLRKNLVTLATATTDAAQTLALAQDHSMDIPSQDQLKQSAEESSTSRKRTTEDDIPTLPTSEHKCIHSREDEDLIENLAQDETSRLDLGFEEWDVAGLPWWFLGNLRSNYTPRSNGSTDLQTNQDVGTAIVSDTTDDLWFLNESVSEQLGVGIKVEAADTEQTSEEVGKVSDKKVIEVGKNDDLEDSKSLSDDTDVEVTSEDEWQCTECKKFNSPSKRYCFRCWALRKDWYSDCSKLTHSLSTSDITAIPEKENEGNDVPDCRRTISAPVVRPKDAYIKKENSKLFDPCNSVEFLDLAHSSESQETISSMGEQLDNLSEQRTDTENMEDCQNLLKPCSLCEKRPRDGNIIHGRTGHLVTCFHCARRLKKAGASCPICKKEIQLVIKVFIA
Target sequence (Q00987 whole entry, looked up): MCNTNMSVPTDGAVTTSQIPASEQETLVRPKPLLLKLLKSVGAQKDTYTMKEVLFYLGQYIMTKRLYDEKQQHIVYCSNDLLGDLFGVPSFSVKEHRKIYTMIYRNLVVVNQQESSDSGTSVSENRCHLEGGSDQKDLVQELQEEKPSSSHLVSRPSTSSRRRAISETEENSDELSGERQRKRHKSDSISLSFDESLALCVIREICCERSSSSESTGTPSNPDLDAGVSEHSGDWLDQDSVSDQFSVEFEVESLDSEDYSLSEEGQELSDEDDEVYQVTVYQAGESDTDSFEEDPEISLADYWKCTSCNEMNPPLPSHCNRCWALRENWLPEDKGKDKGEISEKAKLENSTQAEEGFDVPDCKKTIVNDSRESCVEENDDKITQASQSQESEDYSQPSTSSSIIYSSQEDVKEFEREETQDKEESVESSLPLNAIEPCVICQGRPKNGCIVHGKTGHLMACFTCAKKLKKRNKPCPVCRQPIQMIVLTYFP
Numbers stand for hits; n = inactive; u = inconclusive; x = no result given.

SMILES	CSC inhib	Beta cell apopt	aSyn UTR inh	Bfl-1 A1 inh	Mdm2 MdmX PPI
COc1ccc2cc3c(N)c(C(=O)N4CCCC4)sc3nc2c1	n	n	n	n	n
O=C(NNC1=Nc2ccccc2SC1)c1ccc(Cl)cc1	n	n	96	n	n
O=C(CN1C(=O)c2ccccc2S1(=O)=O)NC1CCCC1	n	n	n	n	n
Cc1ccsc1/C=N/Nc1cccc(C(=O)O)c1	n	n	105.0	n	n
COC(=O)c1ccc(N2CCCCC2)c(NC(=O)c2ccco2)c1	n	x	n	n	n
CCCCn1c(N)c(N(CCC(C)C)C(=O)CN2C(=O)C3CCCCC3C2=O)c(=O)[nH]c1=O (stereo not drawn)	n	n	n	n	n
CC(C1CC1)N(Cc1ccccc1)C(=S)Nc1cccc(C(F)(F)F)c1 (stereo not drawn)	n	n	n	n	n
Cc1cc(C)c2c(N)c(C(=O)Nc3c(C)n(C)n(-c4ccccc4)c3=O)sc2n1	n	n	n	n	n
O=[N+]([O-])c1ccc2c(c1)ncn2-c1ccccc1	n	n	n	n	x
O=C(NCCc1ccccc1)[C@@H]1CC=C[C@@H]2CCN(Cc3ccc(Cl)c(Cl)c3)C(=O)[C@@H]21	n	99.4	n	n	n
Cc1cc(C)cc(NC(=O)Nc2ccc(NC(=O)c3ccccc3O)cc2)c1	92.0	n	n	n	n
Cc1cc2nc3n(c2cc1C)CCCN3	n	n	n	n	n
COc1ccc(OCC(=O)Nc2ccc(NC(=O)c3ccccc3Cl)c(OC)c2)cc1	n	n	n	n	n
Oc1ccc(F)c2cccnc12	n	n	n	n	n
CCc1ccc(-c2nnn(CCC(=O)OC)n2)cc1	n	x	77.1	n	n
O=C(O)c1ccc2c3c(ncnc13)-c1ccccc1C2=O	n	n	107	n	n
COc1cc(OC)cc(-c2c(-c3cccs3)c3cc(-c4ccc(N(C)C)nc4)ccc3n2C)c1	86	n	x	n	n
CC1CN(c2ccc([N+](=O)[O-])c(NCCOc3ccc(Cl)cc3)c2)CC(C)N1 (stereo not drawn)	108	n	104	n	n
Cc1cc(N2CCN(C)CC2)nc2ccc(NC(=S)NCCC(C)C)cc12	83	n	n	n	n
COc1ccc(Nc2nc(N3CCCC3)c3ccccc3n2)cc1	n	81.4	n	n	n
O=C(NCc1nc2ccccc2[nH]1)C1=C[C@@H](C2CCCCC2)C[C@@H](OCc2ccc(CO)cc2)O1	n	106	n	n	n
Cc1ccc2oc(-c3cccc(NC(=O)Cn4cnc5c(=O)n(C)c(=O)n(C)c54)c3)nc2c1	n	n	n	n	n
CN(CCOc1ccccc1)C(=O)C1CCC(=O)N(CCc2ccc(Cl)cc2)C1 (stereo not drawn)	n	n	n	n	n
O=C(Nc1ccc(OCc2ccccc2)cc1)c1cccs1	80	n	n	n	n
COc1cc(C(=O)NC(=S)NNC(=O)c2cnccn2)cc(OC)c1OC	n	82.1	78.9	n	n
SMILES	CSC inhib	Beta cell apopt	aSyn UTR inh	Bfl-1 A1 inh	Mdm2 MdmX PPI
Cn1c(SCC(=O)Nc2cccnc2Cl)nnc1-c1ccco1	n	n	x	n	n
Cc1ccc(C(c2cc(Br)ccc2O)N2CCSCC2)cc1 (stereo not drawn)	n	n	n	n	n
COC1=CC(=O)[C@@]2([C@@H]1O)[C@@H](Cl)C[C@]13C(OC)=C(OC)C(=O)C[C@]21CCN3C	x	n	x	n	n
Cc1cc(OCC(=O)N(C)Cc2ccccc2)ccc1Cl	n	109.5	n	n	n
COc1ccc(C)cc1Nc1n[n+](-c2ccccc2)c(-c2ccc(N(C)C)cc2)s1	n	99	n	n	n
CC(C)(C)c1ccc(-n2nc(C(N)=O)c(O)cc2=O)cc1	n	x	n	n	n
O=C(NCC1(c2ccccc2)CCCC1)C(=O)NCC1(c2ccccc2)CCCC1	x	x	n	x	x
COc1cc(OC)cc(-c2c(-c3cccs3)c3cc(-c4ccn[nH]4)ccc3n2C)c1	87	n	x	n	n
CCOc1cc(C(=O)CSc2nnc(CNc3ccc(Cl)cc3)o2)ccc1NC(=O)CC	n	n	n	8.7	n
Cc1oc2c(c1C(=O)N1CCC(C)CC1)C(=O)c1ccccc1C2=O	u	110	83	n	n
CCn1c(=O)c(=O)[nH]c2cc(C(=O)NC(C)c3ccc(S(N)(=O)=O)cc3)ccc21 (stereo not drawn)	n	n	n	n	n
COc1cc(/C=C/c2[nH]c(=O)[nH]c(=O)c2[N+](=O)[O-])ccc1OCCC(C)C	77	n	n	n	n
Cc1cccc(NC(=O)/C(C#N)=C/c2cn(CC(=O)NCc3ccco3)c3ccccc23)c1	n	n	x	53	x
Cc1ccsc1/C=N/Nc1ccc(C(=O)O)cc1	n	n	63.7	n	n
O=C(Nc1ccccc1C(=O)N1CCN(Cc2ccccc2)CC1)c1ccccc1	n	n	n	n	n
